FUS yeast rescue: qHTS for Suppressors of FUS Proteinopathy: Primary screen using FUS-linked yeast assay; 0.24% of 390,000 active; Potency, µM (doses to about 76.6 µM), actives largely listed as activators; S. cerevisiae FUS-expressing, growth rescue, OD600, 24 h; AID 1347120, 2019;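 also: plate controls were DMSO vehicle for no effect and reference control for full effect; nearly all actives have a fitted effect of over 55% in size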
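Cultures pregrown in 2.5% raffinose medium are shifted to minimal medium containing 2% galactose to express toxic FUS. Compounds are tested at several concentrations. After 24hr at 30C, growth is quantified at 600 nm absorbance.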
ALOX12 inh: Primary qHTS assay for inhibitors of human arachidonate 12S-lipoxygenase (ALOX12): Round 2 | Polyunsaturated fatty acid lipoxygenase ALOX12 (Homo sapiens), P18054 | purified 12hLO, xylenol orange hydroperoxide absorbance | Potency, µM (series often up to 108 µM), for the others: at the highest dose activity change, negative = inhibition, usual class: inhibitors | 1.1% of 580,000 active; also: % is scaled to controls: 0 for no effect and ±100 for the full control effect
Target sequence (P18054 whole entry, looked up): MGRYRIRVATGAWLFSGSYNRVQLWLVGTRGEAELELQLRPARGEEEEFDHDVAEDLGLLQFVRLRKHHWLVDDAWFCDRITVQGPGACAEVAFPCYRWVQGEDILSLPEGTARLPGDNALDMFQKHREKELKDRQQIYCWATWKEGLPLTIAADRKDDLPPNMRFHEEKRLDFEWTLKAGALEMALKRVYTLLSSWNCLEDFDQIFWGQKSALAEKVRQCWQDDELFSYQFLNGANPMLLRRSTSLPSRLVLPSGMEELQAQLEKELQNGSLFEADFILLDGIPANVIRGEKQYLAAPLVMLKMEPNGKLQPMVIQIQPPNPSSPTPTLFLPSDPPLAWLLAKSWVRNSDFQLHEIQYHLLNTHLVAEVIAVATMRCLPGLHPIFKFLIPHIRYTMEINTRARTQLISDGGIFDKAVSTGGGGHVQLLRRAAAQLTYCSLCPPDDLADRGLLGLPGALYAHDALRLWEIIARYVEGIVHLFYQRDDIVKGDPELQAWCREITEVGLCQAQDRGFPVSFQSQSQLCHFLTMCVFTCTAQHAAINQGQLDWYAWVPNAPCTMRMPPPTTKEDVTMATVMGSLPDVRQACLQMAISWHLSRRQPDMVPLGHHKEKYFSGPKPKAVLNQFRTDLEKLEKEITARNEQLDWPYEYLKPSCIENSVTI
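Purified human 12hLO at 150 nM in 25 mM Hepes, 0.01% Triton X-100, pH 7.0, preincubated 15 min at room temperature with compound. Reaction started with 40 uM arachidonic acid, 30 min at room temperature. Hydroperoxide measured by Fe-xylenol orange, 573/405 nm absorbance ratio.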
gsp ag: qHTS for Agonist of gsp, the Etiologic Mutation Responsible for Fibrous Dysplasia/McCune-Albright Syndrome: qHTS; AID 624287, 2012; gsp mutant cells, cAMP HTRF, 30 min; Potency, µM (top dose mostly 76.9 µM), without a hit: at the top dose activation (cAMP increase), most hits filed as activators; 0.13% of 340,000 active; active = well fitted activation curve with a large enough effect; inconclusive = small, poorly fitted or top-dose-only effect, or another doubt; inactive = no such curve, though single readings can be large or run the other way; cell line not stated here;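 also: phosphodiesterase inhibitor Ro 20-1724 added with compounds to block cAMP breakdown; nearly all actives have a fitted effect of over 60% in size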
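Cells stably selected in G418 were plated at 2000/well, grown 16-24 hr, then given compounds in DMSO with the PDE inhibitor […] (300 uM solution added) for 30 min at 37C; cAMP was read by HTRF.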
Mito fusion act: qHTS Assay for Small Molecule Inhibitors of Mitochondrial Division or Activators of Mitochondrial Fusion; Potency, µM (doses to about 46.1 µM), inactives show at the top dose growth rescue (activation), hits mostly activators; AID 485298, 2010; 0.23% of 320,000 active; S. cerevisiae fusion-defective mutant growth rescue, CellTiterGlo 48 h; also: % of control where 0% means no effect; nearly all actives have a fitted effect of over 45% in size
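Luminescent cell viability in 1536-well qHTS format served as the measure of rescued growth in ts fusion-mutant S. cerevisiae cultured on non-fermentable YPEG for 48 hours at 37C.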
gsp antagonist: qHTS for Antagonists of gsp, the Etiologic Mutation Responsible for Fibrous Dysplasia/McCune-Albright Syndrome: qHTS; gsp-mutant cells, cAMP HTRF, 30 min; Potency, µM (doses to about 76.9 µM), without a hit: at the highest dose activity change, negative = inhibition, most hits filed as inhibitors; 0.4% of 340,000 active; calls by dose curve; cell line not stated here;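 also: intracellular cAMP measured with PDE inhibitor Ro 20-1724 present during compound exposure; % is scaled to controls: 0 for no effect and ±100 for the full control effect; nearly all actives have a fitted effect of over 65% in size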
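G418-selected cells were plated in DMEM/10% FBS for 16-24 h at 37C, then treated with compounds plus the PDE inhibitor […] (300 uM solution added) for 30 min at 37C. Intracellular cAMP was measured by HTRF after 30 min lysis at room temperature.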
Active calls of the source: *; i = inactive; ? = inconclusive; . = not tested or not shown; [ ] = dose if it differs, or a comment. Hits are enriched below; roughly 1.6% of the tested compounds scored in any of these assays. Unless noted, calls follow the shape of the dose curve; as a rule, active = well fitted curve in the direction sought with a large enough effect; inconclusive = small, poorly fitted or top-dose-only effect, or another doubt; inactive = no such curve, though single readings can be large; an effect the other way counts as inactive or inconclusive. Potency is read from the fitted curve at half-maximal effect.

SMILES | FUS yeast rescue | ALOX12 inh | gsp ag | Mito fusion act | gsp antagonist
COc1ccc2c(c1)[nH]c1c(N3CCN(Cc4ccc5c(c4)OCO5)CC3)ncnc12 | . | -3.9% | -68.0% | 1.8% | 39.8µM*
Cc1ccc(C(C)C)cc1C(=O)CC1(O)C(=O)N(C(C)C)c2ccccc21 (stereo not given) | . | 8.0% | . | . | .
COc1ccc(C2(C(=O)N3C[C@@H](Oc4ccccc4)C[C@H]3C(=O)N3CCCC3)CC2)cc1 | . | 32.2% | . | . | .
O=C1NCc2ccccc2CC12CCN(Cc1ccc(Cl)cc1)C2 (stereo not given) | . | 22.4µM* | . | . | .
COc1cccc(-c2csc(N3CCN(C(=S)NCC(C)C)CC3)n2)c1 | i | -28.2% | ? | 1.9% | ?
O=Cc1cccn1-c1cc(Cl)c(Cl)cc1Cl | . | -6.5% | . | . | .
C=CCNC(=O)NC(=O)CN(CC)c1cc(C)cc(C)c1 | . | 19.9% | . | . | .
O=C(CSc1nc2ccccc2s1)Nc1cc(S(=O)(=O)N2CCOCC2)ccc1O | . | 22.4µM* | 22.2% | 8.2% | -8.7%
COc1ccc(CNC(=O)c2ccc(C3Nc4ccccc4S(=O)(=O)N3)cc2)c(OC)c1 (stereo not given) | . | -41.1% | . | . | .
CC1(C(=O)OCC(=O)Nc2nc(-c3ccc(F)c(F)c3)cs2)CC1(Cl)Cl (stereo not given) | . | 56.2µM* | -31.3% | 2.2% | 50.1µM*
Cc1nn(CCc2nn[nH]n2)c2nc(-c3ccc(C4CCCCC4)cc3)cc(C(F)(F)F)c12 | i | ? | 14.9%[15.4 µM] | 6.1% | 11.2µM*
S=c1[nH]c2ccccc2n1CCOc1ccccc1 | i | 39.8µM* | ? | -6.5% | -0.1%
O=C(OCc1cc(=O)oc2cc(O)ccc12)c1n[nH]c2ccccc12 | . | 25.1µM* | . | . | .
COC(=O)[C@]12C[C@H](CC(=O)N3CCOCC3)C(=O)N(Cc3ccc(Cl)cc3Cl)C1=C[C@H](C(C)(C)C)O[C@@H]2C | 15.8µM* | . | . | . | .
Cn1nnc(NC(=S)NC(=O)c2cc3ccccc3o2)n1 | i | 2.51µM* | -1.0% | -8.4% | -0.5%
c1ccc(-c2cc(-c3ccc(N4CCOCC4)cc3)nc3ccccc23)cc1 | i | -12.6% | 10.3%[15.4 µM] | ? | -2.9%
COC(=O)[C@@]1(Cc2ccc(F)cc2)[C@H]2c3cc(C(=O)N(C)C)n(CC4CC4)c3C[C@H]2CN1C(=O)c1ccccc1 | 25.1µM* | -5.9% | . | . | .
COC(=O)c1cc2c(c3c4ccccc4n(S(=O)(=O)c4ccc(OC)cc4)c13)C(=O)N(Cc1ccco1)C2 | . | 39.8µM* | . | . | .
COc1ccc(-c2ccc3ncc(Nc4cccc(C(F)(F)F)c4)n3n2)cn1 | . | -4.1%[176 µM] | . | . | .
O=C(C1CC1)N1CCN(c2nc(-c3ccccc3)c3ccccc3n2)CC1 | . | -2.8% | . | . | .
COC(=O)[C@]12C[C@H](CC(=O)N3CCN(C(=O)C4CC4)CC3)C(=O)N(Cc3ccc(Cl)cc3Cl)C1=C[C@H](C(C)C)O[C@@H]2C1CC1 | 28.2µM* | . | . | . | .
CN(Cc1ccc(C(=O)NCC(F)(F)F)cc1)C(=O)c1cccc(F)c1 | . | 11.2% | . | . | .
CC(=O)Nc1ccc(-n2cc(-c3ccccc3)[nH]c2=S)cc1 | i | 28.2µM* | 31.0% | -5.1% | -10.0%
CCCCOc1ccc(C(=O)OCC(=O)c2ccc(Cl)cc2Cl)cc1 | . | -27.1% | . | . | .
COc1ccccc1CNc1ccnc(-c2ccc(N(C)C)cc2)n1 | . | 25.1µM* | . | . | .
SMILES | FUS yeast rescue | ALOX12 inh | gsp ag | Mito fusion act | gsp antagonist
CCc1nnc(NC(=O)CSc2nnc(-c3cc4ccccc4cc3O)n2CC)s1 | ? | -7.3% | 3.6% | 5.2% | 28.2µM*
Cc1ccc(C(=O)NCC(c2ccco2)N2CCc3ccccc3C2)cc1 (stereo not given) | i | 8.91µM* | -17.9% | 12.7% | -9.2%
O=C(O)c1cc(-c2ccco2)nn1-c1cccc(Cl)c1 | i | 35.5µM* | 7.5%[15.4 µM] | 0.6% | -6.9%
COCCCN=C(c1ccco1)n1c(=S)nc(-c2ccco2)n(CCCOC)c1=S | 28.2µM* | ? | 18.7% | 4.5% | -5.1%
COc1ccc(CN2C(=O)c3cccnc3C2O)cc1 (stereo not given) | i | ? | -8.8% | -1.7% | 22.0%
O=C1NC(=S)/C(=C\c2ccc(-c3ccccc3Cl)o2)S1 | i | 35.5µM* | ? | 21.3% | -33.1%
CCOC(=O)C1CCCN(C(=O)c2ccc3c(c2)N(C)C(=O)/C(=C/c2ccccc2Cl)S3)C1 (stereo not given) | ? | -19.8% | -18.9% | -8.7% | 11.2µM*
COc1cc(NC(=O)c2cc3ccccc3cc2O)c(OC)cc1Cl | i | 79.0% | ? | 3.6% | 20µM*
CN(C)CCCN(Cc1ccccc1)C(=S)Nc1ccc(SC(F)F)cc1 | i | ? | -4.9% | -13.5% | 20.9%
COc1cc(C(=O)Nc2cc(-c3nc4ccccc4o3)ccc2C)cc(OC)c1OC | . | -1.4% | . | . | .
CCCc1cc(=O)oc2cc(C)cc(OCC(=O)N[C@H](CO)[C@H](C)CC)c12 | . | 51.2% | . | . | .
CCOC(=O)c1nc(Nc2cc(C)cc(C)c2)c2ccccc2n1 | i | -4.8% | -5.2%[15.4 µM] | 2.7% | 7.94µM*
O=C(c1cccc(Cl)c1)N1CCCC(c2nn(-c3ccccc3)c(=O)[nH]2)C1 (stereo not given) | . | 3.8% | . | . | .
CCn1c(-c2cc(-c3ccc(C)cc3)nc3ccccc23)n[nH]c1=S | i | ? | 20.7% | ? | -11.8%
Cc1[nH]c2ccccc2c1/C=C(\C#N)C(=O)NCC1CCCO1 (stereo not given) | i | -24.6% | -30.5% | 2.8% | -7.7%
S=C(NCC1CCCCC1)Nc1ccc(Oc2ccccc2)cc1 | . | 39.8µM* | -8.7% | 1.8% | ?
COc1ccc(CC(=O)Nc2nc(-c3ccc(F)c(F)c3)cs2)cc1 | i | -14.3% | 0.2%[15.4 µM] | 6.3% | ?
O=C1Nc2ccccc2CCC1n1nc(-c2ccccc2Cl)ccc1=O (stereo not given) | . | 7.9% | . | . | .
CCC(=O)N(CCC1(CCC(C)C)CCOC(C)(C)C1)Cc1ccccc1 (stereo not given) | . | -66.0% | . | . | .
O=C(N/N=C/c1cc([N+](=O)[O-])ccc1O)Nc1ccccc1 | i | -19.1% | -5.4%[15.4 µM] | -5.8% | -14.4%
COc1ccc(CCNC(=O)c2ccc(CS(=O)(=O)c3ccc(C)cc3)o2)cc1OC | i | ? | ? | -0.9% | -19.7%
